Measurements taken from PubChem BioAssay AID1159580 (chemical genetic matrix, 2015).
Out of some 5,500 compounds screened, about 2,000 (36%) were called active. About 18% were inconclusive and are not listed. No stated cut-off is given here; in the data, active means normalized growth mostly below about 0.91 (no sharp cut-off); inconclusive means no clear call, values can overlap the other calls; inactive means mostly above about 0.92. The list shows a part of the results.

Experiment: chemical genetic growth profiling, strain panel (AID 1159580);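 further: tested at 20 µM; growth read once vehicle control cultures reached saturation at 30 °C; 1 = growth at the plate median or of vehicle wells; lower values mean less growth of the strain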
Settings: growth OD

Measured: normalized growth

CC(C)N(C(=O)CCl)c1ccccc1
inactive: S. cerevisiae deletion strains, locus YJR043C, strain POL32, hits give low values 1.03 | S. cerevisiae deletion strains, locus YJR075W, strain HOC1, hits give low values 1.04 | S. cerevisiae deletion strains, locus YKL009W, strain mrt4, hits give low values 1.02 | S. cerevisiae deletion strains, locus YKL068W, hits give low values 1.04 | S. cerevisiae deletion strains, locus YKL085W, strain MDH1 (second series), hits give low values 1.03 | S. cerevisiae deletion strains, locus YKL085W, strain MDH1, hits give low values 1.03 | S. cerevisiae deletion strains, locus YKL160W, strain elf1, hits give low values 0.974 | S. cerevisiae deletion strains, locus YKL190W, strain CNB1, hits give low values 1.03 | S. cerevisiae deletion strains, locus YKR001C, strain vps1, hits give low values 1.07 | S. cerevisiae deletion strains, locus YKR026C, strain gcn3, hits give low values 1.01 | S. cerevisiae deletion strains, locus YKR091W, strain srl3, hits give low values 1.01 | S. cerevisiae deletion strains, locus YLL001W, strain dnm1, hits give low values 0.992 | S. cerevisiae deletion strains, locus YLL026W, hits give low values 1.01 | S. cerevisiae deletion strains, locus YLL041C, strain sdh2, hits give low values 1.02 | S. cerevisiae deletion strains, locus YLR027C, strain aat2, hits give low values 1.01 | S. cerevisiae deletion strains, locus YLR039C, strain RIC1, hits give low values 1.2 | S. cerevisiae deletion strains, locus YLR058C, strain SHM2, hits give low values 1.03 | S. cerevisiae deletion strains, locus YLR102C, strain apc9, hits give low values 1 | S. cerevisiae deletion strains, locus YLR221C, strain rsa3, hits give low values 1 | S. cerevisiae deletion strains, locus YLR258W, strain gsy2, hits give low values 0.978 | S. cerevisiae deletion strains, locus YLR262C, strain YPT6 (second series), hits give low values 1.14 | S. cerevisiae deletion strains, locus YLR262C, strain YPT6, hits give low values 1.21 | S. cerevisiae deletion strains, locus YLR268W, strain sec22, hits give low values 1.02 | S. cerevisiae deletion strains, locus YLR320W, strain mms22, hits give low values 0.97 | S. cerevisiae deletion strains, locus YLR330W, strain CHS5, hits give low values 1.02 | S. cerevisiae deletion strains, locus YLR342W, strain FKS1 (second series), hits give low values 0.989 | S. cerevisiae deletion strains, locus YLR342W, strain FKS1, hits give low values 1.03 | S. cerevisiae deletion strains, locus YLR370C, strain arc18, hits give low values 1.03 | S. cerevisiae deletion strains, locus YLR371W, strain rom2, hits give low values 1.01 | S. cerevisiae deletion strains, locus YLR384C, strain iki3, hits give low values 1.01 | S. cerevisiae deletion strains, locus YML016C, strain PPZ1, hits give low values 0.996 | S. cerevisiae deletion strains, locus YML032C, strain rad52, hits give low values 1.01 | S. cerevisiae deletion strains, locus YML120C, strain ndi1, hits give low values 0.986 | S. cerevisiae deletion strains, locus YML124C, strain tub3, hits give low values 1.02 | S. cerevisiae deletion strains, locus YMR058W, strain fet3, hits give low values 1 | S. cerevisiae deletion strains, locus YMR078C, strain ctf18, hits give low values 1.01 | S. cerevisiae deletion strains, locus YMR129W, hits give low values 1.01 | S. cerevisiae deletion strains, locus YMR205C, strain PFK2, hits give low values 0.919 | S. cerevisiae deletion strains, locus YMR223W, strain ubp8, hits give low values 1.02 | S. cerevisiae deletion strains, locus YMR231W, strain pep5, hits give low values 0.992 | S. cerevisiae deletion strains, locus YMR263W, strain SAP30, hits give low values 1.04 | S. cerevisiae deletion strains, locus YMR307W, strain GAS1, hits give low values 0.99 | S. cerevisiae deletion strains, locus YNL067W, strain RPL9B, hits give low values 1.04 | S. cerevisiae deletion strains, locus YNL071W, strain lat1, hits give low values 0.922 | S. cerevisiae deletion strains, locus YNL128W, strain TEP1, hits give low values 1.03 | S. cerevisiae deletion strains, locus YNL153C, strain GIM3, hits give low values 1.03 | S. cerevisiae deletion strains, locus YNL209W, strain ssb2, hits give low values 1.01 | S. cerevisiae deletion strains, locus YNL233W, strain BNI4, hits give low values 1.03 | S. cerevisiae deletion strains, locus YNL248C, strain rpa49, hits give low values 0.992 | S. cerevisiae deletion strains, locus YNL250W, strain rad50, hits give low values 1.03 | S. cerevisiae deletion strains, locus YNL271C, strain bni1, hits give low values 1.02 | S. cerevisiae deletion strains, locus YNL298W, strain CLA4, hits give low values 1.03 | S. cerevisiae deletion strains, locus YNL307C, strain MCK1, hits give low values 0.981 | S. cerevisiae deletion strains, locus YNL322C, strain KRE1 (second series), hits give low values 1.04 | S. cerevisiae deletion strains, locus YNL322C, strain KRE1, hits give low values 1.04 | S. cerevisiae deletion strains, locus YNR049C, strain mso1, hits give low values 1.02 | S. cerevisiae deletion strains, locus YNR052C, strain pop2, hits give low values 1.02 | S. cerevisiae deletion strains, locus YOL006C, strain TOP1, hits give low values 1 | S. cerevisiae deletion strains, locus YOL012C, strain htz1 0.89 | S. cerevisiae deletion strains, locus YOL147C, strain pex11, hits give low values 1 | S. cerevisiae deletion strains, locus YOR001W, strain rrp6, hits give low values 0.983 | S. cerevisiae deletion strains, locus YOR061W, strain CKA2, hits give low values 1.03 | S. cerevisiae deletion strains, locus YOR069W, strain VPS5, hits give low values 1.01 | S. cerevisiae deletion strains, locus YOR070C, strain gyp1, hits give low values 1.01 | S. cerevisiae deletion strains, locus YOR080W, strain dia2, hits give low values 1.03 | S. cerevisiae deletion strains, locus YOR083W, strain WHI5, hits give low values 0.976 | S. cerevisiae deletion strains, locus YOR106W, strain vam3, hits give low values 0.958 | S. cerevisiae deletion strains, locus YOR136W, strain idh2, hits give low values 1 | S. cerevisiae deletion strains, locus YOR144C, strain elg1, hits give low values 1.02 | S. cerevisiae deletion strains, locus YOR184W, strain ser1, hits give low values 1 | S. cerevisiae deletion strains, locus YOR265W, strain rbl2, hits give low values 1.04 | S. cerevisiae deletion strains, locus YOR270C, strain vph1, hits give low values 0.865 | S. cerevisiae deletion strains, locus YOR290C, strain snf2, hits give low values 0.928 | S. cerevisiae deletion strains, locus YOR316C, strain cot1, hits give low values 1.01 | S. cerevisiae deletion strains, locus YPL051W, strain arl3, hits give low values 0.987 | S. cerevisiae deletion strains, locus YPL055C, strain LGE1, hits give low values 1.03 | S. cerevisiae deletion strains, locus YPL078C, strain atp4, hits give low values 0.973 | S. cerevisiae deletion strains, locus YPL106C, strain sse1, hits give low values 1.14 | S. cerevisiae deletion strains, locus YPL240C, strain hsp82, hits give low values 1 | S. cerevisiae deletion strains, locus YPL241C, strain CIN2, hits give low values 1.02 | S. cerevisiae deletion strains, locus YPR119W, strain clb2, hits give low values 1.01 | S. cerevisiae deletion strains, locus YPR141C, strain kar3, hits give low values 1.03 | S. cerevisiae deletion strains, locus YPR163C, strain tif3, hits give low values 1.03 | S. cerevisiae deletion strains, locus YPR167C, strain met16, hits give low values 1.02 | S. cerevisiae deletion strains, strain wtn01, hits give low values 1.02 | S. cerevisiae strains, strain wild type, hits give low values 1.03
active: S. cerevisiae deletion strains, locus YLR357W, strain rsc2, hits give low values 1.18 [resistant] | S. cerevisiae deletion strains, locus YLR418C, strain cdc73, hits give low values 0.798 | S. cerevisiae deletion strains, locus YMR125W, strain sto1, hits give low values 1.16 [resistant]
